The whole screen tested about 5,500 compounds, of which about 2,000 (36%) were called active. Another 18% or so got no clear call; they are omitted. Cut-off read from the data, not from the text of the source: active = normalized growth mostly below about 0.91 (no sharp cut-off); inconclusive = no clear call, values can overlap the other calls; inactive = mostly above about 0.92. The list shows a part of the results.
Assay: chemical genetic growth profiling, strain panel (AID 1159580);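 note: tested at 20 µM; growth read once vehicle control cultures reached saturation at 30 °C; 1 = growth at the plate median or of vehicle wells; lower values mean less growth of the strain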
Conditions: S. cerevisiae deletion strains, growth OD

Measured: normalized growth

COc1cc(OC)c2c(=O)c(-c3ccccc3)c(C)oc2c1OC
inactive: locus YAL013W, strain DEP1, hits give low values 1.01 | locus YAL021C, strain ccr4, hits give low values 0.984 | locus YAL026C, strain drs2, hits give low values 0.986 | locus YAL030W, strain snc1, hits give low values 0.976 | locus YBL061C, strain skt5, hits give low values 0.975 | locus YBR009C, strain hhf1, hits give low values 0.953 | locus YBR021W, strain FUR4, hits give low values 1 | locus YBR023C, strain chs3, hits give low values 0.987 | locus YBR171W, strain sec66, hits give low values 0.984 | locus YBR229C, strain ROT2, hits give low values 1 | locus YBR231C, strain swc5, hits give low values 0.993 | locus YBR279W, strain paf1, hits give low values 0.986 | locus YCL011C, strain gbp2, hits give low values 0.973 | locus YCL016C, strain dcc1, hits give low values 0.987 | locus YCL029C, strain bik1, hits give low values 1 | locus YCL061C, strain MRC1, hits give low values 0.988 | locus YCL069W, strain vba3, hits give low values 0.974 | locus YCR088W, strain abp1, hits give low values 0.988 | locus YDL005C, strain med2, hits give low values 0.973 | locus YDL035C, strain GPR1, hits give low values 1.02 | locus YDL040C, strain nat1, hits give low values 0.985 | locus YDL074C, strain BRE1, hits give low values 1.02 | locus YDL101C, strain DUN1, hits give low values 1.01 | locus YDL134C, strain PPH21, hits give low values 1 | locus YDL185W, strain tfp1, hits give low values 1 | locus YDL192W, strain arf1, hits give low values 0.995 | locus YDR001C, strain nth1, hits give low values 0.987 | locus YDR069C, strain doa4, hits give low values 0.966 | locus YDR101C, strain arx1, hits give low values 0.984 | locus YDR137W, strain rgp1, hits give low values 0.955 | locus YDR150W, strain NUM1, hits give low values 1.02 | locus YDR159W, strain sac3, hits give low values 0.973 | locus YDR162C, strain NBP2, hits give low values 1.02 | locus YDR195W, strain ref2 0.921 | locus YDR297W, strain sur2, hits give low values 0.988 | locus YDR318W, strain mcm21, hits give low values 0.995 | locus YDR334W, strain swr1, hits give low values 0.981 | locus YDR335W, strain msn5, hits give low values 0.997 | locus YDR388W, hits give low values 0.988 | locus YDR392W, strain spt3, hits give low values 0.925 | locus YDR502C, strain sam2, hits give low values 0.997 | locus YEL003W, strain gim4, hits give low values 0.987 | locus YEL037C, strain rad23, hits give low values 0.981 | locus YEL061C, strain CIN8 (second series), hits give low values 0.967 | locus YEL061C, strain CIN8, hits give low values 1.01 | locus YER015W, strain faa2, hits give low values 0.981 | locus YER016W, strain bim1, hits give low values 0.986 | locus YER110C, hits give low values 0.994 | locus YER111C, strain swi4, hits give low values 0.971 | locus YER155C, strain BEM2 (second series), hits give low values 0.978 | locus YER155C, strain BEM2, hits give low values 1.01 | locus YER167W, strain BCK2, hits give low values 1 | locus YFR010W, strain ubp6, hits give low values 0.98 | locus YGL078C, strain dbp3, hits give low values 0.998 | locus YGL086W, strain mad1, hits give low values 1 | locus YGL167C, strain pmr1, hits give low values 0.97 | locus YGL173C, strain kem1, hits give low values 0.99 | locus YGL227W, strain vid30, hits give low values 0.961 | locus YGL240W, strain doc1, hits give low values 0.977 | locus YGL248W, strain PDE1, hits give low values 1 | locus YGL253W, strain hxk2, hits give low values 0.994 | locus YGR078C, strain PAC10, hits give low values 1.01 | locus YGR135W, strain pre9, hits give low values 0.993 | locus YGR229C, strain SMI1, hits give low values 1.03 | locus YGR252W, strain gcn5, hits give low values 0.943 | locus YHR013C, strain ard1, hits give low values 0.94 | locus YHR027C, strain rpn1, hits give low values 0.987 | locus YHR030C, strain SLT2, hits give low values 1.01 | locus YHR079C, strain IRE1 (second series), hits give low values 0.989 | locus YHR094C, strain hxt1, hits give low values 0.993 | locus YHR129C, strain ARP1, hits give low values 1 | locus YHR142W, strain chs7, hits give low values 1.01 | locus YHR200W, strain rpn10, hits give low values 0.997 | locus YIL066C, strain RNR3, hits give low values 1.01 | locus YIL073C, strain SPO22, hits give low values 0.999 | locus YIL125W, strain kgd1, hits give low values 0.997 | locus YIR030C, strain dcg1, hits give low values 1 | locus YJL092W, strain hpr5, hits give low values 0.987 | locus YJL095W, strain BCK1, hits give low values 1.01 | locus YJL115W, strain asf1, hits give low values 1 | locus YJL129C, strain trk1, hits give low values 0.946 | locus YJL134W, strain LCB3, hits give low values 1.01 | locus YJL154C, strain vps35, hits give low values 0.985 | locus YJL164C, strain tpk1, hits give low values 1 | locus YJL166W, strain qcr8, hits give low values 0.98 | locus YJL168C, strain set2, hits give low values 0.997 | locus YJL187C, strain SWE1 (second series), hits give low values 1.01 | locus YJL187C, strain SWE1, hits give low values 0.987

— PubChem BioAssay AID1159580 (chemical genetic matrix, 2015)
